# Bioassay records: PubChem, National Center for Advancing Translational Sciences (NCATS)
# Lamin A splicing – qHTS Assay for Modulators of Lamin A Splicing; HeLa LMNA splicing GFP/RFP minigene ratio, 48 h; Potency, µM (titrated, usually from 46.1 µM), for the others: at the highest dose ratio change, negative = inhibition, actives largely listed as inhibitors; actives 0.01% (n = 200,000); AID 1487, 2009; active means well fitted inhibition curve with a large enough effect in the signal ratio, with a control signal flat, not every such curve was filed as active; inconclusive means small, poorly fitted or top-dose-only effect, or effect the other way, or a change in a side signal; the % refers to the signal ratio; further: potency means the concentration at half of the fitted maximal effect
#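 S3 HeLa cells stably expressing lamin A-EGFP splicing minigene plus DsRed2, 600 cells/well, 48 h compound exposure at 37C. Laser-scanning cytometry; analysed as GFP (500-530 nm)/RFP (575-640 nm) total intensity ratio; 0.5% DMSO vehicle.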
# ALOX12 inhib – qHTS Assay for Inhibitors of 12-hLO (12-human lipoxygenase) | actives 0.12% (n = 150,000) | AID 1452, 2008 | Potency, µM (highest dose often 57.1 µM), for inactives: at the top dose activity change, negative = inhibition, usual class: inhibitors | Polyunsaturated fatty acid lipoxygenase ALOX12 (Homo sapiens), P18054 | purified 12-hLO, xylenol orange hydroperoxide absorbance; active means well fitted inhibition curve with a large enough effect; inconclusive means small, poorly fitted or top-dose-only effect; further: potency means the concentration at half of the fitted maximal effect; nearly all actives have a fitted effect of over 55% in size
#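 150 nM 12hLO, 25 mM Hepes pH 7.0 + 0.01% Triton X-100; cpd preinc 15 min RT; 40 uM arachidonic acid, 30 min RT; Fe-XO 30 min; A573/A405 ratio as read-out.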
# HPGD block – qHTS Assay for Inhibitors of HPGD (15-Hydroxyprostaglandin Dehydrogenase). 15-hydroxyprostaglandin dehydrogenase [NAD(+)] (Homo sapiens), P15428. purified HPGD, NADH fluorescence kinetic, PGE2 substrate. Potency, µM, without a hit: at the highest dose activity change, negative = inhibition, actives largely listed as inhibitors. actives 4.3% (n = 150,000); further: potency means the concentration at half of the fitted maximal effect
# Target sequence (P15428 whole entry, looked up): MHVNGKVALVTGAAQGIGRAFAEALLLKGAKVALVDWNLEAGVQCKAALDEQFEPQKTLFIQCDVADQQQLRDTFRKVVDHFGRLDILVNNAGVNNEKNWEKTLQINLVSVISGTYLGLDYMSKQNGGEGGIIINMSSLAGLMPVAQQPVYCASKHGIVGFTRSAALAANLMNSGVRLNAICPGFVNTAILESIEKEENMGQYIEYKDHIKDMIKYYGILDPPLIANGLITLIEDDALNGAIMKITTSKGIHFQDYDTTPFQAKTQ
#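 20 nM HPGD preincubated 15 min at room temperature with compound in 50 mM Tris-HCl pH 8, 0.01% Tween 20. Started with 1 mM NAD+ and 30 uM prostaglandin E2; NADH fluorescence (360/450 nm) read 5 times over 30-s intervals, last minus first.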
# ALDH1A1 block – qHTS Assay for Inhibitors of Aldehyde Dehydrogenase 1 (ALDH1A1). Purified ALDH1A1, NADH fluorescence, propionaldehyde substrate. Aldehyde dehydrogenase 1A1 (Homo sapiens), P00352. Potency, µM (top dose mostly 75.3 µM), for the others: at the highest dose activity, negative = inhibition, most hits filed as inhibitors. AID 1030, 2008. actives 7.3% (n = 220,000);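 further: potency means the concentration at half of the fitted maximal effect; plate controls were no enzyme wells and a reference inhibitor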
# PNC assembly inh – High Content Assay for Compounds that inhibit the Assembly of the Perinucleolar Compartment. actives 3.1% (n = 140,000). activity change (PNC), negative = inhibition, % at 10 µM. PC3M PTB-GFP, PNC prevalence imaging, 16 h; active compounds read low;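 active means readout at or below -70, meaning at least 70% loss of cells showing the perinucleolar compartment, a nuclear body marking cancer cells; inconclusive means readout between -30 and a set limit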;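 further: plate controls were DMSO wells for no effect and camptothecin positive control wells for full effect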
#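 PC3M cells stably expressing PTB-GFP, 750–1000 cells/well, treated 16 h at 37 °C with compound (23 nl of library stock), in duplicate. After paraformaldehyde fixation and Hoechst stain, imaged at 20x; PNC prevalence scored by image analysis.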
# * hit, by the source's call; ? = inconclusive; / = not tested or not shown; [ ] = remark or other dose. The list is not random: actives were taken first. Their share in the collection is about 10%. Unless noted, the call rests on the fitted dose curve; in most records, active means well fitted inhibition curve with a large enough effect (not every such curve was filed as active); inconclusive means small, poorly fitted or top-dose-only effect, or another doubt; inactive means no such curve, though single readings can be large or run the other way. Unless noted, on the % scale 0 is the no-effect control and ±100 the full control effect.
SMILES,Lamin A splicing,ALOX12 inhib,HPGD block,ALDH1A1 block,PNC assembly inh
CC(C)CO/N=C1/[C@H]2O[C@@H]2[C@@H](O)[C@H]2[C@H]1CCn1c(=O)n(Cc3cc4c(cc3Cl)OCO4)c(=O)n12,/,/,/,1.2%[13.5 µM],/
CC1CCc2nc(NC(=O)C3CCCO3)sc2C1 (configuration not stated),-8.0%,-7.2%,-20.7%,20µM*,?
COc1ccc2c(c1)CC(NC(=O)Nc1ccc(NC(C)=O)cc1)CO2 (configuration not stated),2.9%[46 µM],/,/,/,/
S=c1nc(-c2ccccc2Br)[nH][nH]1,-3.5%,-6.6%,12.6µM*,10µM*,?
CN(C)CC(O)Cn1c2ccc(Br)cc2c2cc(Br)ccc21 (configuration not stated),/,/,/,5.9%,/
CCCNC(=O)c1csc2c1CCCCC2,0.8%,-4.8%,?,5.9%,-18.2
Oc1ccc(Cc2cc(Cl)cc(Cl)c2O)cc1Cl,/,-1.5%[11.4 µM],-12.8%,8.6%[13.5 µM],/
COc1ccc(O[C@H]2C=C[C@@H](c3ccccc3)O[C@H]2COC(=O)CC/C(C)=N\O[C@@H](C)c2cc(-c3c(C)cc(C)cc3C)no2)cc1,/,/,/,9.3%[13.5 µM],/
COC(=O)c1c(NC(=O)c2cccs2)sc2c1CCC(C)C2 (configuration not stated),?,-3.1%,?,?,?
Cc1cccc(NC(=S)NNC(=O)COc2ccc(Cl)cc2Cl)c1,-1.0%,?,?,6.31µM*,65.2
Cc1ccc(Cn2c(SCC(C)C)nc3c2c(=O)[nH]c(=O)n3C)cc1,2.1%,-1.2%,20µM*,28.2µM*,?
COc1ccc(S(=O)(=O)/N=C2/NC(=O)/C(=C/c3ccco3)S2)cc1,-12.3%,-25.9%,?,22.4µM*,3.1
COc1cccc(NC(=O)C(=O)NCCc2csc(-c3ccc(C(F)(F)F)cc3)n2)c1,-1.4%[46 µM],/,/,/,/
Cc1ccc(S(=O)(=O)Nc2ccc(S(=O)(=O)Nc3cc(C)nc(C)n3)cc2)cc1,?,/,/,3.98µM*,/
C/C(=N/OCO/N=C(/C)c1ccc(F)cc1)c1ccc(F)cc1,?,-4.8%,-15.9%,-16.0%,-104.3*
Cc1ccccc1CSCC(=O)c1c(N)n(CC(C)C)c(=O)n(C)c1=O,-17.1%,12.2%,-9.4%,28.2µM*,40.3
O=C(CSC1CCCCC1)Nc1ccccc1Br,9.2%,0.1%,17.8µM*,1.1%,?
CCOCCc1nn2c(=O)cc(COC(=O)c3ccc(NC(=O)C(C)(C)C)cc3)nc2s1,2.8%[46 µM],/,/,/,/
Cc1ccc(CNC(=O)COc2ccc(C(=O)c3ccc(F)cc3)cc2)cc1,-5.1%,-2.0%,39.8µM*,?,-20.3
CC(C)(CCC(C)(C)c1ccccc1)c1ccccc1,/,1.8%[11.4 µM],-2.3%,11.3%[13.5 µM],/
CC1Cc2ccccc2N1C(=O)COC(=O)c1ccc(Br)o1 (configuration not stated),2.6%[46 µM],/,/,14.7%,/
COC(=O)C1C2C=CC(C3CC23)C1C(=O)OCC(=O)c1ccccc1 (configuration not stated),3.3%,-4.0%,-14.8%,-17.9%,22.2
Cc1ccc2[nH]c(=O)c(C(c3nnnn3CC3CCCO3)N3CCc4ccccc4C3)cc2c1 (configuration not stated),0.3%,?,?,?,29.5
COc1ccc(C2c3sc(=O)[nH]c3SC3C4CCC(C4)C23)cc1 (configuration not stated),-2.3%,-0.9%,?,22.4µM*,-29.7
COCCn1nnnc1CN(Cc1cccnc1)Cc1cc2cc(OC)ccc2[nH]c1=O,4.0%,-16.6%,?,?,?
CN(C)c1ccc(C(=O)n2nnc3ccccc32)cc1,2.2%,5.6%,-28.4%,?,35.4
Cc1ccc(S(=O)(=O)N/N=C\c2ccc([N+](=O)[O-])o2)cc1,-15.5%,-2.0%,-19.2%,?,-112.1*
